Calls of active or inactive are those of the source. The calls were made as follows: active = hit-call score of the fitted dose curve at least 0.9, where 1 is the maximum; inactive = score below 0.9.
These molecules were tested on Cytochrome P450 4A22 (Homo sapiens) (UniProt Q5TCH4) (assay: LTEA_HepaRG_CYP4A22: Life Technologies and Expression Analysis (LTEA) Assay for Cytochrome P450 4A22 (CYP4A22) using HepaRG (AID 2283495)). Conditions: mRNA level, 48 h; actives raise or lower the signal.
Procedure, shortened: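 Cryopreserved HepaRG cells, plated and cultured 48 h, then switched to serum-free induction medium and treated 48 h (duplicates, up to 100 uM, half-log steps, 0.5% DMSO). Expression change of CYP4A22 was fitted bidirectionally against vehicle.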
In the case of `OC(CCl)CCl`, the outcome is reported as “inactive”.
In the case of `Cn1c(=O)c2[nH]cnc2n(C)c1=O`, the outcome is reported as “inactive”.
For `CCN(CC)C(=S)SSC(=S)N(CC)CC`, the outcome was “inactive”.
`Cn1cc[nH]c1=S` was tested, and the outcome was “inactive”.
In the case of `CC[C@H](C)C(=O)O[C@H]1C[C@H](O)C=C2C=C[C@H](C)[C@H](CC[C@@H](O)C[C@@H](O)CC(=O)O)[C@H]21`, the outcome is reported as “inactive”.
With `COc1cc2c(c(OC)c1OC)-c1ccc(OC)c(=O)cc1[C@@H](NC(C)=O)CC2` the AC50 was 0.108 µM (active).
For `NC(=O)N(O)[C@@H]1COc2cc(OCc3ccccc3)ccc21`, the outcome was “inactive”.
For `CCCCCCCCN(C)C`, the outcome was “inactive”.
In the case of `O=c1[nH]cnc2c1ncn2[C@H]1CC[C@@H](CO)O1`, the outcome is reported as “inactive”.
With `C=CN1CCCC1=O` the outcome was “inactive”.
For `CC1(C)C(=O)N(Cl)C(=O)N1Cl`, the outcome was “inactive”.
For `O=C1CN(N=Cc2ccc([N+](=O)[O-])o2)C(=O)N1`, the AC50 was 44.3 µM (active).
With `CCCCC(CC)C(=O)OCCOCCOCCOC(=O)C(CC)CCCC` (stereo not drawn) the outcome was “inactive”.
With `Cc1nc(-c2ccccn2)ncc1C(=O)Nn1cc(C)c2cc(F)ccc21` the AC50 was 51.4 µM (active).
In the case of `OCc1ccccc1`, the outcome is reported as “inactive”.
`CCCCN1C(=O)[C@@H]([C@H](O)C2CCCCC2)NC(=O)C12CCN(Cc1ccc(Oc3ccc(C(=O)O)cc3)cc1)CC2` was tested, and the AC50 was 3.35 µM (active).
For `O=C(NO)C1(NS(=O)(=O)c2ccc(Oc3ccc(F)cc3)cc2)CCOCC1`, the AC50 was 68.9 µM (active).
For `CCOC(N)=O`, the outcome was “inactive”.
With `O=C(O)c1cccc(C(=O)O)c1` the outcome was “inactive”.
For `Cc1nccn1-c1ccc(Sc2cccc(C3(C(N)=O)CCOCC3)c2)cc1`, the AC50 was 6.16 µM (active).
In the case of `CCc1cccc(CC)c1N`, the outcome is reported as “inactive”.
For `OCCOCCOCCO`, the outcome was “inactive”.
`CCCCCCCCCCCCCCO` was tested, and the outcome was “inactive”.
In the case of `c1ccc2ncccc2c1`, the outcome is reported as “inactive”.
In the case of `c1ccc(C(O[C@@H]2CCCN(CCc3ccc4c(c3)OCO4)C2)c2ccccc2)cc1`, the AC50 is reported as 6.12 µM (active).
`COS(C)(=O)=O` was tested, and the outcome was “inactive”.
For `OC(Cn1cncn1)(Cn1cncn1)c1ccc(F)cc1F`, the outcome was “inactive”.
With `CCCCCCCCCCCCCCCCOS(=O)(=O)O` the outcome was “inactive”.
With `CCCOc1ccc(S(=O)(=O)N2CCN(CC)CC2)cc1-c1nc2c(CC)n(Cc3ccccn3)nc2c(=O)[nH]1` the AC50 was 9.92 µM (active).
With `NC(=O)NN=Cc1ccc([N+](=O)[O-])o1` the outcome was “inactive”.
With `O=S1(=O)CCCO1` the outcome was “inactive”.
With `COc1cc(C(C)C)c2c(c1)S(=O)(=O)N(COc1cc(=O)n3cccc(OCCN4CCCCC4)c3n1)C2=O` the AC50 was 20.9 µM (active).
With `Cc1ncc([C@@H](CCCCCCc2ccc3c(n2)NCCC3)CC(=O)O)cn1` the outcome was “inactive”.

Source: PubChem BioAssay (EPA / NIEHS)
